Results on 20 molecules are retold here after PubChem BioAssay (NCATS).

Test [1] is described as follows: qHTS of pediatric cancer cell lines to identify multiple opportunities for drug repurposing: Primary screen for BT-12 cells (AID 1347101). Note: nearly all actives have a fitted effect of over 25% in size. Note: potency is the fitted concentration of half-maximal effect. The gist of the method: (§1)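 Cells (500-1,000/well) rested 5 h, then received compounds for 48 h; metabolically active cells were measured by CellTiter-Glo luminescence. Final concentrations spanned up to 46 µM (MIPE, 11-point) or 0.59 nM-46 µM (NPC, 8-point) in primary screens, 11-point in follow-ups.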
(In general: In qHTS, concentration-response curves come from the screen itself.)

Test [2] can be described thus: qHTS of pediatric cancer cell lines to identify multiple opportunities for drug repurposing: Primary screen for Rh18 cells (AID 1347102). Note: nearly all actives have a fitted effect of over 65% in size. Note: potency is the fitted concentration of half-maximal effect. The method, boiled down: (§2)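 Viability after 48 h compound treatment at 37C, 500-1,000 cells/well, read as ATP luminescence with CellTiter-Glo. Primary screens used 11-point (MIPE, 0.78 nM-46 µM) or 8-point (NPC, 0.59 nM-46 µM) final concentrations; follow-up screens used 11-point dilutions.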

The nature of test [3]: qHTS of pediatric cancer cell lines to identify multiple opportunities for drug repurposing: Primary screen for OHS-50 cells (AID 1347103). Note: nearly all actives have a fitted effect of over 40% in size. Note: potency is the fitted concentration of half-maximal effect. The gist of the method:
as §1

The nature of test [4]: qHTS of pediatric cancer cell lines to identify multiple opportunities for drug repurposing: Primary screen for RD cells (AID 1347104). Note: nearly all actives have a fitted effect of over 55% in size. Note: potency is the fitted concentration of half-maximal effect. The method, boiled down: (§3)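 Cells plated at 500-1,000/well in growth medium, compounds added after 5 h. MIPE tested at 11 points (from 0.78 nM), NPC at 8 points (from 0.59 nM). CellTiter-Glo luminescence after 48 h; concentration-response curves from primary screen.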

The nature of test [5]: qHTS of pediatric cancer cell lines to identify multiple opportunities for drug repurposing: Primary screen for MG 63 (6-TG R) cells (AID 1347105). Note: nearly all actives have a fitted effect of over 50% in size. Note: potency is the fitted concentration of half-maximal effect. The gist of the method: as §3
A short description of test [6]: qHTS of pediatric cancer cell lines to identify multiple opportunities for drug repurposing: Primary screen for control Hh wild type fibroblast cells (AID 1347106).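 Note: series mostly up to about 46 µM; a drop in luminescence marks cytotoxicity and a rise apparent proliferation; nearly all actives have a fitted effect of over 55% in size.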 The gist of the method:
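Cells (500-1,000/well) in growth media were settled 5 h at 37 degrees C, then given compounds for 48 h. Viability was read as CellTiter-Glo luminescence. Primary runs used MIPE at 11 points (0.78 nM-46 µM) and NPC at 8 points (0.59 nM-46 µM); follow-ups used 11 points.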

Test [7] can be described thus: qHTS of pediatric cancer cell lines to identify multiple opportunities for drug repurposing: Primary screen for Rh30 cells (AID 1347107). Note: nearly all actives have a fitted effect of over 75% in size. Note: potency is the fitted concentration of half-maximal effect. The method, boiled down: as §2
Test [8] in a line: qHTS of pediatric cancer cell lines to identify multiple opportunities for drug repurposing: Primary screen for Rh41 cells (AID 1347108). Note: nearly all actives have a fitted effect of over 70% in size. Note: potency is the fitted concentration of half-maximal effect. The gist of the method:
as §3

Inconclusive results are not listed. The source made the active and inactive calls. Calls come from the whole dose curve; as a rule, active = well fitted curve in the direction sought with a large enough effect; inconclusive = small, poorly fitted or top-dose-only effect, or another doubt; inactive = no such curve, though single readings can be large; an effect the other way counts as inactive or inconclusive.

As to `C[C@H](O)[C@@H]1C(=O)N2C(C(=O)O)=C(S[C@@H]3CN[C@H](CNS(N)(=O)=O)C3)[C@@H](C)[C@@H]12`, the Potency entry in test [1], in test [2], in test [3], in test [4], in test [5] and in test [6] was “inactive” throughout. Further, the Potency result in test [7] and in test [8] was “inactive” in each case.
Take `N#CC(=C(O)c1ccc(Cl)cc1Cl)c1nc2cc(Cl)ccc2c(=O)[nH]1`: the Potency entry in test [1], in test [2], in test [3], in test [4], in test [5] and in test [6] was “inactive” each time. Moreover, the Potency entry in test [7] and in test [8] was “inactive” in each case.
On to `C[C@H]1O[C@H](O[C@H]2[C@H](O)[C@@H](O)[C@@H](O[C@H]3[C@H](O)[C@@H](O)C(O)O[C@H]3CO)O[C@H]2CO)[C@H](O)[C@@H](O)[C@H]1N[C@H]1C=C(CO)[C@@H](O)[C@H](O)[C@@H]1O` (stereo not given in full), for which the Potency in test [1] and in test [3] was 2.17 µM (active) each time. The Potency result in test [2], in test [4], in test [5], in test [6], in test [7] and in test [8] was “inactive” each time.
Take `CC(=O)N[C@H]1[C@@H]([C@H](O)[C@H](O)CO)OC(C(=O)O)=C[C@@H]1N=C(N)N`: the Potency entry in test [1], in test [2], in test [3], in test [4], in test [5] and in test [6] was “inactive” each time. Besides, the Potency entry in test [7] and in test [8] was “inactive” each time.
For the molecule `CCOC(=O)[C@H](CCc1ccccc1)N[C@@H](C)C(=O)N1[C@@H](C(=O)O)C[C@H]2CCC[C@@H]21`, the Potency was 24.3 µM (active) in test [1]; 16.6 µM (active) in test [2]; 19.3 µM (active) in test [3]; 18.7 µM (active) in test [4]; 18.7 µM (active) in test [5]; 18.7 µM (active) in test [7]. In test [8], the Potency is 11.8 µM (active). Also, the Potency entry in test [6] is “inactive”.
For `CON=C(C(=O)N[C@@H]1C(=O)N2C(C(=O)O)=C(CSC(=O)c3ccco3)CS[C@H]12)c1csc(N)n1`, the Potency entry in test [1], in test [2], in test [3], in test [4], in test [5] and in test [6] was “inactive” in each case. The Potency result in test [7] and in test [8] was “inactive” in each case.
In the case of `O=C(CN1C(=O)C2(CCCC2)NC[C@H]1c1cc(F)cc(F)c1)Nc1ccc2c(c1)C[C@@]1(C2)C(=O)Nc2ncccc21`, the Potency entry in test [1], in test [2], in test [3], in test [4], in test [5] and in test [6] was “inactive” in each case. In addition, the Potency entry in test [7] and in test [8] was “inactive” each time.
In the case of `NC(=O)c1ncn([C@@H]2O[C@H](CO)[C@@H](O)[C@@H]2O)c1N`, the Potency result in test [1], in test [2], in test [3], in test [4], in test [5] and in test [6] was “inactive” each time. For the same molecule, the Potency result in test [7] and in test [8] was “inactive” throughout.
Consider `CCCc1nc(C(C)(C)O)c(C(=O)O)n1Cc1ccc(-c2ccccc2-c2nn[nH]n2)cc1`, for which the Potency result in test [1], in test [2], in test [3], in test [4], in test [5] and in test [6] was “inactive” each time. Also, the Potency result in test [7] and in test [8] was “inactive” in each case.
Regarding `CC(C)(C)[N+]([O-])=Cc1ccc(S(=O)(=O)O)cc1S(=O)(=O)O`, the Potency entry in test [1], in test [2], in test [3], in test [4], in test [5] and in test [6] was “inactive” in each case. The Potency entry in test [7] and in test [8] was “inactive” throughout.
Take `O=C(NNC(=O)c1ccc(CNS(=O)(=O)c2ccc(F)c(Cl)c2)cc1)c1ccccc1`: the Potency result in test [1], in test [2], in test [3], in test [4], in test [5] and in test [6] was “inactive” in each case. Further, the Potency entry in test [7] and in test [8] was “inactive” in each case.
In the case of `CCOC(=O)C=C[C@H](C[C@@H]1CCNC1=O)NC(=O)[C@@H](CC(=O)[C@@H](NC(=O)c1cc(C)on1)C(C)C)Cc1ccc(F)cc1`, the Potency result in test [1], in test [2], in test [3], in test [4], in test [5] and in test [6] was “inactive” throughout. Moreover, the Potency result in test [7] and in test [8] was “inactive” throughout.
Regarding `C=C(C)[C@@H]1CC[C@]2(C)CC[C@]3(C)[C@H](CC[C@@H]4[C@@]5(C)CC[C@H](O)C(C)(C)[C@H]5CC[C@]43C)[C@@H]12`, the Potency entry in test [1], in test [2], in test [3], in test [4], in test [5] and in test [6] was “inactive” each time. In addition, the Potency result in test [7] and in test [8] was “inactive” throughout.
On to `COC(=O)[C@H](CCCN=C(N)N)NS(=O)(=O)c1ccc(C)cc1`, for which the Potency result in test [1], in test [2], in test [3], in test [4], in test [5] and in test [6] was “inactive” throughout. Moreover, the Potency result in test [7] and in test [8] was “inactive” each time.
As for `CCCCCCCCc1ccc(CCC(N)(CO)CO)cc1`, the Potency in test [1] is 21.7 µM (active); in test [2], 16.6 µM (active); in test [3], 15.3 µM (active); in test [4] it was 8.33 µM (active); in test [5], 18.7 µM (active); in test [7] it was 18.7 µM (active). Besides, the Potency in test [8] was 18.7 µM (active). The Potency result in test [6] was “inactive”.
`CC(=O)O[C@H]1C[C@@H]2CC[C@H]3[C@H]4C[C@H]([N+]5(C)CCCCC5)[C@@H](OC(C)=O)[C@@]4(C)CC[C@@H]3[C@@]2(C)C[C@H]1[N+]1(C)CCCCC1`: the Potency result in test [1], in test [2], in test [3], in test [4], in test [5] and in test [6] was “inactive” each time. Further, the Potency entry in test [7] and in test [8] was “inactive” each time.
Turning to `C[N+]1(C)[C@@H]2C[C@@H](OC(=O)C(O)(c3cccs3)c3cccs3)C[C@H]1[C@@H]1O[C@@H]12`, the Potency entry in test [1], in test [2], in test [3], in test [4], in test [5] and in test [6] was “inactive” throughout. Moreover, the Potency result in test [7] and in test [8] was “inactive” in each case.
For the molecule `c1cc(CN2CCCNCCNCCCNCC2)ccc1CN1CCCNCCNCCCNCC1`, the Potency result in test [1], in test [2], in test [3], in test [4], in test [5] and in test [6] was “inactive” in each case. The Potency entry in test [7] and in test [8] was “inactive” each time.
Consider `Oc1cc2c(cc1O)C1c3ccc(O)c(O)c3OCC1(O)C2` (stereo not given), for which the Potency result in test [1], in test [2], in test [3], in test [4], in test [5] and in test [6] was “inactive” each time. Moreover, the Potency entry in test [7] and in test [8] was “inactive” each time.
Consider `Cn1cc(C[C@@H](N)C(=O)O)c2ccccc21`, for which the Potency entry in test [1], in test [2], in test [3], in test [4], in test [5] and in test [6] was “inactive” in each case. Further, the Potency result in test [7] and in test [8] was “inactive” in each case.
